Experimental findings from PubChem BioAssay are described below.

Unmarked numbers belong to inactive results. For some of these results: Results with a measured potency or affinity are listed apart. Active and inactive are the calls of the source. Unless noted, how the calls were made is not given here. Residues, ends and D or L forms follow the SMILES beside them. *: point of attachment. Boc = CC(C)(C)OC(=O)*

The nature of assay [1]: antimalarial activity against Dd2 strain (AID 2302;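 active means growth inhibition above 50% at the single 2 µM test dose, taken to imply half-maximal potency below 2 µM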;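 further: 0% = DMSO untreated growth and 100% = chloroquine plus artemisinin killed control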). Particulars: P. falciparum Dd2 in RBCs, LDH growth readout, 72 h; at 2 µM; hits give high values.
A short description of assay [2]: HepG2 cytotoxicity, primary screen, cytotoxicity control for P. falciparum antimalarial project, cell-based, ATP luminescence (AID 2303;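 active means inhibition above 50%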;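 further: 0% = DMSO wells and 100% = digitonin-killed cells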). Conditions: HepG2 viability, 24-48 h, at 10 µM, hits give high values.
The target of assay [3] is L-lactate dehydrogenase (Plasmodium falciparum (isolate CDC / Honduras)) (UniProt Q27743). As to the kind of experiment: PfLDH activity inhibition – cell lysate, 3D7 strain, counter-screen for P. falciparum growth inhibition project (AID 2304).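 Further: 0% = vehicle and 100% = reference inhibitor.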 Particulars: P. falciparum 3D7 crude extract, LDH APAD/NBT absorbance; at 2 µM; hits give high values.
The nature of assay [4]: inhibition of 3D7 malaria parasite growth – strain 3D7 (AID 2306).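 Further: 0% = DMSO wells and 100% = chloroquine plus artemisinin control wells.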 Conditions: P. falciparum 3D7 erythrocytic growth, LDH absorbance, 72 h; at 2 µM; hits give high values.
In assay [5] the target is Calcium-dependent protein kinase 1 (Plasmodium falciparum (isolate 3D7)) (UniProt P62344). Put plainly: PfCDPK1 kinase inhibitors, biochemical, TCAMS library (AID 1159585; cut-off not given, nearly all actives have IC50 up to about 0.98 µM;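 further: inhibitors leave more ATP so luminescence rises with inhibition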). Conditions: recombinant PfCDPK1, Kinase-Glo ATP depletion luminescence. In general terms: Kinase-Glo reads ATP consumption through a luciferase reaction.
Assay [6] deals with Plasmodium falciparum protein kinase 6 (PK6, PF3D7_1337100) (UniProt Q8IDW1). Put plainly: PfPK6 kinase inhibitors, biochemical, TCAMS library (AID 1159586). Particulars: recombinant PfPK6, Kinase-Glo ATP depletion luminescence.
The target of assay [7] is Protein kinase 7 (PK7), Plasmodium falciparum 3D7 (PF3D7_0213400) (UniProt Q7YTF7). Put plainly: inhibition of Plasmodium PK7 catalytic activity – biochemical, TCAMS antimalarial set, Kinase-Glo luminescence (AID 1159587). Particulars: recombinant PfPK7, Kinase-Glo ATP depletion luminescence.
The target in assay [8] is Calcium-dependent protein kinase 4 (Plasmodium falciparum (isolate 3D7)) (UniProt Q8IBS5). Put plainly: PfCDPK4 kinase inhibitors, biochemical, TCAMS library (AID 1159588; cut-off not given, nearly all actives have IC50 up to about 0.91 µM). Conditions: recombinant PfCDPK4, Kinase-Glo ATP depletion luminescence.
Calcium-dependent protein kinase 4 (Plasmodium falciparum (isolate 3D7)), sequence (Q8IBS5 whole entry, looked up): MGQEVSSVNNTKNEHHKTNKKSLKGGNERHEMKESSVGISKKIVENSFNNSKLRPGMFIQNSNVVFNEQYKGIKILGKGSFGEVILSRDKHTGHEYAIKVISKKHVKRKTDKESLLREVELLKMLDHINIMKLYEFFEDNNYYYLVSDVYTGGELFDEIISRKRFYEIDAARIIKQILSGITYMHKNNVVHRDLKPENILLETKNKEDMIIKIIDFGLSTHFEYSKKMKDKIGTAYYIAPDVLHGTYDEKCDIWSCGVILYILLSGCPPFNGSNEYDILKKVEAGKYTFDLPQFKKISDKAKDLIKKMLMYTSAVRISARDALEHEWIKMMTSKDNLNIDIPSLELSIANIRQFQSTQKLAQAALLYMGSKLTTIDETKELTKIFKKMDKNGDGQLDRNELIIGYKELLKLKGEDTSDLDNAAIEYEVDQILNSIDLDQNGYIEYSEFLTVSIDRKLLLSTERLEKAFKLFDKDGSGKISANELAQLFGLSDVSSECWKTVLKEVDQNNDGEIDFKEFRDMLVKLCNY

L-lactate dehydrogenase (Plasmodium falciparum (isolate CDC / Honduras)), sequence (Q27743 whole entry, looked up): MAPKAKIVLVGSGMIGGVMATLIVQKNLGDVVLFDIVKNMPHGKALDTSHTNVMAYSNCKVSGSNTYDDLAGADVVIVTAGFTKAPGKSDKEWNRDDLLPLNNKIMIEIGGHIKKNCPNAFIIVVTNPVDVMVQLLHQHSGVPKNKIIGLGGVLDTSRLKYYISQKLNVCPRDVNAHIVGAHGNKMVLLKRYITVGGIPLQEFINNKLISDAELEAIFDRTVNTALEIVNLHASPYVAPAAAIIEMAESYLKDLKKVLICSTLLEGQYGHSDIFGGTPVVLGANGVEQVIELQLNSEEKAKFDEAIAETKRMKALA
Protein kinase 7 (PK7), Plasmodium falciparum 3D7 (PF3D7_0213400), sequence (Q7YTF7 1-343): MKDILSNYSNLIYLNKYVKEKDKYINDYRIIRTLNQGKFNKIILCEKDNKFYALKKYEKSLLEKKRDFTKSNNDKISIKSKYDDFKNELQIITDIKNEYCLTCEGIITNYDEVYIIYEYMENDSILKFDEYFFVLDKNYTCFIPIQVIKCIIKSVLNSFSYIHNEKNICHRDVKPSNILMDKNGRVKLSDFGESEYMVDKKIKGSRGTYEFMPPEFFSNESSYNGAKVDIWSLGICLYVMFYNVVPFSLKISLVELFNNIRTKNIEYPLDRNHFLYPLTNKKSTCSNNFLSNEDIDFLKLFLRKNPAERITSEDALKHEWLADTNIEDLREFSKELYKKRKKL
Calcium-dependent protein kinase 1 (Plasmodium falciparum (isolate 3D7)), sequence (P62344 whole entry, looked up): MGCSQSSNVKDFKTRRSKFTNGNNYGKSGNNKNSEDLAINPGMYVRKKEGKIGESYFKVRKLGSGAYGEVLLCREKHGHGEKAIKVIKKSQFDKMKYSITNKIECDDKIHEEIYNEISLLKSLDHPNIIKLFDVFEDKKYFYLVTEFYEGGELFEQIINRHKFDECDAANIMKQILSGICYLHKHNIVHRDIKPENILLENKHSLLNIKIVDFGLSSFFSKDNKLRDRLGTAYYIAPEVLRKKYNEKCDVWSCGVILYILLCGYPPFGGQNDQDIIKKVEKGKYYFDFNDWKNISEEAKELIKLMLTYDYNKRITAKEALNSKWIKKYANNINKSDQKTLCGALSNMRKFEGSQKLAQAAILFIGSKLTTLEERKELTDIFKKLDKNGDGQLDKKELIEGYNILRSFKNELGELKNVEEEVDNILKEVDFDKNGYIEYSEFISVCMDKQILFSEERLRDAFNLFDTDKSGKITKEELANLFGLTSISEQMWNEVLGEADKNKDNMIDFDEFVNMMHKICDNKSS
Plasmodium falciparum protein kinase 6 (PK6, PF3D7_1337100), sequence (Q8IDW1 1-305): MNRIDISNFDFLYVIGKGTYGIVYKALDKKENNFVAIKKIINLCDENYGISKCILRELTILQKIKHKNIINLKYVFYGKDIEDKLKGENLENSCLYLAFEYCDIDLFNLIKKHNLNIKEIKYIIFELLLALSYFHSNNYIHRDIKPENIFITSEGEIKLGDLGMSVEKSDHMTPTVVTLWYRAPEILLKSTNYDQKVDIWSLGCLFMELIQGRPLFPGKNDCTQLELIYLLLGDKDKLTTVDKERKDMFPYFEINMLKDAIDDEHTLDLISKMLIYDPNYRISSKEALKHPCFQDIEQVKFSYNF

The term inhibition denotes the drop in the measured response relative to a control, in per cent. `O=C(NC(=S)NCc1ccncc1)c1ccccc1`: the growth inhibition in assay [1] was -3%; in assay [4], 94% (active). The inhibition in assay [2] was -7%; in assay [3], 1%. Moreover, the outcome in assay [5], in assay [6], in assay [7] and in assay [8] was inactive.
On to `Cc1noc(C)c1-c1cccc(CNCc2ccc(-c3cccc(-c4nc5c(C)cccc5[nH]4)c3)cc2)c1`, for which the values for the growth inhibition in assay [1] and in assay [4] were 94% (active) and 101% (active), respectively. For the same molecule, the inhibition was 24% in assay [2] and 7% in assay [3]. The outcome in assay [5], in assay [6], in assay [7] and in assay [8] was inactive.
On to `O=C(Nc1cccnc1)c1cc(-c2cccnc2)nc2ccc(Cl)cc12`, for which the growth inhibition in assay [1] was 50% (active); in assay [4] it was 97% (active). Besides, the inhibition in assay [2] is 45%; in assay [3] it was -6%. In addition, the result in assay [5], in assay [6], in assay [7] and in assay [8] was inactive.
Consider `CC(C)(C(=O)Nc1ccc(C2CCC(NCC3CC3)CC2)c(Cl)c1)c1ccc(C(F)(F)F)cc1` (stereo not given), for which the growth inhibition was 18% in assay [1] and 97% (active) in assay [4]. Moreover, the inhibition in assay [2] is 64% (active); in assay [3], -1%. The outcome in assay [5], in assay [6], in assay [7] and in assay [8] was inactive.
Consider `Cc1sc2cc(Cl)cc(Cl)c2c1S(=O)(=O)Nc1ccc2nccc(N3CCNCC3)c2c1`, for which the growth inhibition in assay [1] is 99% (active); in assay [4] it was 100% (active). For the same molecule, the inhibition is 24% in assay [2] and -8% in assay [3]. In addition, the outcome in assay [5], in assay [6], in assay [7] and in assay [8] was inactive.
Regarding `O=C(NC1CCCCN(Cc2ccccc2O)C1)c1ccc(Cl)c(Cl)c1` (stereo not given), the growth inhibition in assay [1] and in assay [4] was 96% (active) each time. Also, the inhibition in assay [2] is -7%; in assay [3], -1%. The outcome in assay [5], in assay [6], in assay [7] and in assay [8] was inactive.
With `N#Cc1ccc(N(CCOC(=O)c2ccc(Br)s2)Cc2ccccc2C(F)(F)F)cc1C(F)(F)F`, the growth inhibition is 48% in assay [1] and 82% (active) in assay [4]. Moreover, the inhibition in assay [2] is 8%; in assay [3], 3%. Also, the outcome in assay [5], in assay [6], in assay [7] and in assay [8] was inactive.
On to `Cc1ccccc1C1CCN(C2CCC(NC(=O)c3ccc(-c4cc(C(F)(F)F)nn4C)s3)CC2)CC1` (stereo not given), for which the growth inhibition in assay [1] is 68% (active); in assay [4], 98% (active). The inhibition in assay [2] is 42%; in assay [3] it was -2%. For the same molecule, the result in assay [5], in assay [6], in assay [7] and in assay [8] was inactive.
Turning to `Cc1cnc(N2CCN(CCCN3CCCC3)CC2)nc1Oc1ccc(-n2ccnc2)cc1`, the growth inhibition was 82% (active) in assay [1] and 99% (active) in assay [4]. In addition, the inhibition in assay [2] was 12%; in assay [3] it was 4%. The outcome in assay [5], in assay [6], in assay [7] and in assay [8] was inactive.
Take `O=C(NCCCCN1CCN(c2cccc(Cl)c2Cl)CC1)c1ccc2c(c1)CCN(C1CCC1)CC2`: the results for the growth inhibition in assay [1] and in assay [4] were 31% and 95% (active), respectively. Moreover, the inhibition in assay [2] was 97% (active); in assay [3], 3%. The outcome in assay [5], in assay [6], in assay [7] and in assay [8] was inactive.
Consider `COc1ccccc1NC(=O)Nc1cccc(-c2cccc(-c3nc4c(C)cccc4[nH]3)c2)c1`, for which the results for the growth inhibition in assay [1] and in assay [4] were 90% (active) and 101% (active), respectively. For the same molecule, the inhibition in assay [2] is 11%; in assay [3] it was -1%. In addition, the result in assay [5], in assay [6], in assay [7] and in assay [8] was inactive.
As to `CC(C)Cn1c(Sc2ccc(C#N)c([N+](=O)[O-])c2)nnc1-c1cccc(Cl)c1`, the results for the growth inhibition in assay [1] and in assay [4] were 95% (active) and 98% (active), respectively. Moreover, the inhibition in assay [2] was 24%; in assay [3] it was 5%. The result in assay [5], in assay [6], in assay [7] and in assay [8] was inactive.
On to `C[C@H]1[C@H](c2cccc(Cl)c2)OCC(C)(C)N1C(=O)CCN1CCCCC1`, for which the growth inhibition in assay [1] was 5%; in assay [4], 88% (active). Also, the inhibition was 2% in assay [2] and -1% in assay [3]. The result in assay [5], in assay [6], in assay [7] and in assay [8] was inactive.
In the case of `O=C(Nc1ccc(OC2CCN(Cc3ccco3)C2)c(Cl)c1)c1ccc2ncccc2c1` (stereo not given), the growth inhibition in assay [1] is 42%; in assay [4] it was 92% (active). Further, the inhibition was 1% in assay [2] and -6% in assay [3]. For the same molecule, the outcome in assay [5], in assay [6], in assay [7] and in assay [8] was inactive.
On to `Cc1cc(NCCC(=O)Nc2ccccc2)nc(NCc2ccccc2C)n1`, for which the growth inhibition is 57% (active) in assay [1] and 100% (active) in assay [4]. Besides, the values for the inhibition in assay [2] and in assay [3] were 6% and -1%, respectively. For the same molecule, the result in assay [5], in assay [6], in assay [7] and in assay [8] was inactive.
Turning to `COC(=O)CC[C@H](NC(=O)[C@H](C)NC(=O)OC(C)(C)C)C(=O)OC` (Boc-Ala-Glu(OMe)-OMe), the values for the growth inhibition in assay [1] and in assay [4] were 0% and 95% (active), respectively. In addition, the figures for the inhibition in assay [2] and in assay [3] were 12% and -2%, respectively. Moreover, the result in assay [5], in assay [6], in assay [7] and in assay [8] was inactive.
Consider `O=C1CCCN1CCCNCc1cccc(-c2ccc(-c3nc4ccc(C(F)(F)F)cc4[nH]3)s2)c1`, for which the growth inhibition was 99% (active) in assay [1] and 100% (active) in assay [4]. In addition, the values for the inhibition in assay [2] and in assay [3] were 19% and -4%, respectively. Besides, the result in assay [5], in assay [6], in assay [7] and in assay [8] was inactive.
With `COC(=O)c1ccc2c(-c3nc4ccc(OC)cc4[nH]3)c[nH]c2c1`, the growth inhibition in assay [1] was 31%; in assay [4] it was 95% (active). In addition, the inhibition was 0% in assay [2] and 5% in assay [3]. In addition, the outcome in assay [5], in assay [6], in assay [7] and in assay [8] was inactive.
As to `Cc1ccc(-c2cc(C(=O)Nc3ccc(S(=O)(=O)N4CC(C)OC(C)C4)cc3)[nH]n2)c(O)c1` (stereo not given), the growth inhibition in assay [1] is 98% (active); in assay [4], 91% (active). Moreover, the inhibition in assay [2] was 16%; in assay [3] it was -1%. Further, the result in assay [5], in assay [6], in assay [7] and in assay [8] was inactive.
As to `O=C(NCc1ccc(C(=O)NC2CCCCCC2)cc1)c1ccc(O)c(-c2ccc(Cl)c(Cl)c2)c1`, the growth inhibition in assay [1] is 21%; in assay [4], 83% (active). For the same molecule, the inhibition in assay [2] is -1%; in assay [3], -3%. The result in assay [5], in assay [6], in assay [7] and in assay [8] was inactive.
